Screens deposited in PubChem BioAssay by National Center for Advancing Translational Sciences (NCATS).
Rows were chosen to be rich in hits. Some 6% of all compounds tested hit in one or more screens of this group.
DRD3 antagonist: blocks the human D3 dopamine receptor | max response, negative = inhibition, % | actives 2.5% (n = 360,000) | D3R cells, DiscoveRx beta-arrestin luminescence, antagonist mode; hits give low values | P35462; in the data active = max response below about -50%; inconclusive = no clear call, values can overlap the other calls; also: % is scaled to controls: 0 for no effect and ±100 for the full control effect
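Cells expressing the human receptor were seeded at 1500 cells/well, incubated overnight at 37 degrees C in 5% CO2, then exposed to library compounds with dopamine controls for 90 minutes at 37 degrees C before luminescent detection.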
DRD3 agonist: activates the human D3 dopamine receptor | P35462 | D3R DiscoveRx beta-arrestin cells, luminescence, 90 min | max activation, % | actives 0.58% (n = 410,000) | AID 652048; in the data active = max activation above about 30%; also: 0% is about no effect
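Agonist-mode cell screen: cells plated at 1500/well and incubated overnight at 37 °C, then exposed to library compounds for 90 min at 37 °C. Detection reagent was added for 30–60 min at room temperature, and luminescence was read.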
D1 PAM: potentiators of human D1 dopamine receptor | potentiation, % at 10 µM | actives 0.036% (n = 360,000) | AID 504651 | P21728 | HEK293 TREx D1 cells, calcium flux, dopamine EC20 potentiation; in the data active = potentiation above about 30%; also: 0% is about no effect
Target sequence (P21728 whole entry, looked up): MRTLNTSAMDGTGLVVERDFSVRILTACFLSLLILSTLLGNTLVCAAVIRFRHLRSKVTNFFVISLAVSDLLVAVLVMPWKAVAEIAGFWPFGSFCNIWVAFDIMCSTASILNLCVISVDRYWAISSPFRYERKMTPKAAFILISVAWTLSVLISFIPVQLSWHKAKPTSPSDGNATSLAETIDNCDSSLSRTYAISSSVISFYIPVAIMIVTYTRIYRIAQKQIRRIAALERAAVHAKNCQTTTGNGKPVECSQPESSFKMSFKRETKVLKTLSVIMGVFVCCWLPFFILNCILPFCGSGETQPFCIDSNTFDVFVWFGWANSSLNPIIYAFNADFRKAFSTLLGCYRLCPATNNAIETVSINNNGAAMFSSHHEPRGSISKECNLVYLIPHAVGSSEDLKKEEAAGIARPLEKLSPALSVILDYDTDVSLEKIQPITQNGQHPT
D1 ag: human D1 receptor agonism | P21728 | HEK293 T-REx D1 cells, calcium flux, agonist mode | activation, % at 2 µM | actives 1% (n = 360,000) | AID 504660; in the data active = activation above about 30%; also: 0% is about no effect
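Inducible HEK293 T-REx D1 cells, force-coupled to calcium signalling, were plated at 4000 cells/well with tetracycline and held overnight at 30 C. After no-wash calcium dye loading, compound-evoked calcium rise over 180 s flagged agonists.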
D1 antagonist: antagonists of human D1 dopamine receptor; activity change, negative = inhibition, % at 10 µM; P21728; actives 3.2% (n = 360,000); AID 504652; HEK293 TREx D1 cells, calcium flux, dopamine EC80; hits give low values; in the data active = activity change below about -30%; also: % is scaled to controls: 0 for no effect and ±100 for the full control effect
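Using tetracycline-induced force-coupled D1 Hek293 cells and a calcium dye, signals were followed for 180 s after compound, then for 180 s after EC80 dopamine, to detect inhibitors.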
* = called active by the depositor; ? = inconclusive; / = no result shown; ! = repeats disagree.

SMILES	DRD3 antagonist	DRD3 agonist	D1 PAM	D1 ag	D1 antagonist
CCOC(=O)COc1cc2c(C(=O)OCC)c(C)oc2cc1Br	-6	35*	6	6	5
COc1ccc(CNC(=O)Cn2ccc3cc(S(=O)(=O)N4CCCCC4)ccc32)c(OC)c1	/	-4	-2	-1	4
CCOC(=O)C1CCCN(c2nc3ccccc3nc2C(C#N)C(=O)OCC)C1 (configuration not stated)	-53*	-4	-14	10	-26
O=C(NCc1ccc2c(c1)OCO2)c1ccc(CSCc2ccc(Cl)cc2)o1	-29	-6	-2	17	-34*
O=C(Cc1ccc(S(=O)(=O)N2CCOCC2)s1)Nc1cc(C(F)(F)F)ccc1N1CCCC1	11	4	5	29	0
COc1ccc(C)cc1NS(=O)(=O)c1ccc2c3c(cccc13)C(=O)N2	/	-6	-2	9	-2
CCN1CCN(C(=O)c2ccc(CS(=O)(=O)Cc3ccccc3Cl)o2)CC1	-20	-4	/	/	/
CCc1c(C)sc(NC(=O)CN2CCN(C(=O)c3ccco3)CC2)c1C(=O)OC	5	4	-8	59*	4
C/C=C/c1ccc(OCC(=O)Nc2ccc(C(N)=O)cc2)c(OC)c1	7	3	-7	1	-53*
O=C(Nc1ccc2oc(-c3ccccc3F)nc2c1)c1ccccc1Cl	/	4	-2	4	-48*
Cc1ccc(Nc2nc(N)c([N+](=O)[O-])c(N3CCOCC3)n2)cc1C	-19	-5	-9	28	0
O=C(CCC(=O)N1CCN(c2ccccc2F)CC1)N1CCN(c2ccc(F)cc2)CC1	2	12	-1	4	-14
C[C@H](CO)N1C[C@H](C)[C@@H](CN(C)Cc2cccnc2)Oc2ncc(-c3cccc(C#N)c3)cc2C1=O	0	1	/	/	/
CCOC(=O)C1(CCc2ccccc2)CCN(Cc2ccc(O)cc2)CC1	-57*	-23	-6	18	-86*
COC(=O)[C@@]12C[C@@H](CC(=O)NCc3ccc(C)o3)C(=O)N(Cc3cccc4ccccc34)C1=CCC(C)(C)C2	8	-3	/	/	/
O=c1c2cccc3c(N4CCOCC4)ccc(c32)c2nc3ccccc3n12	/	/	1	72*	-18
COC(=O)c1ccc(CSc2ccc3nnc(-c4cccc(F)c4)n3n2)o1	-5	-2	0	-1	-30*
CCOC(=O)CSc1ncnc2c1sc1nc(N3CCOCC3)c3c(c12)CCCC3	-4	61*	6	4	-17
NC1=NC[C@H](Cc2ccccc2)N1CCCCC1CCCCC1	-15	-33	5	11	29
O=C(CCS(=O)(=O)Cc1ccccc1)Nc1nc2c(s1)CCCC2	-103*	-11	-2	0	4
O=C1c2c(O)cccc2[C@H]([C@@H]2O[C@H](CO)[C@@H](O)[C@H](O)[C@H]2O)c2cc(CO)cc(O)c21	/	-21	/	/	/
O=C(CCN1CCN(Cc2ccccc2)CC1)Nc1ccccc1Cl	-21	-10	-2	3	11
CC(C)c1ccc([C@@H]2O[C@H](CCc3ccccc3)CC3=C2C(=O)OC(C)(C)O3)cc1	6	-4	/	/	/
O=C(CNCCO)N1N=C(c2cccs2)CC1c1cccs1 (configuration not stated)	9	2	5	3	-5
CCn1c(CNC(=O)c2cccc(C)c2)nnc1SCC(=O)Nc1nnc(C)s1	9	-1	-4	0	11
SMILES	DRD3 antagonist	DRD3 agonist	D1 PAM	D1 ag	D1 antagonist
COC(=O)c1ccc2c(c1)C(=O)/C(=C/c1ccc(C)cc1)O2	37	-3	-4	3	-4
COc1ccc(NC(=O)c2ccc(CNS(=O)(=O)c3ccc4c(c3)C(C)(C)C(=O)N4C)cc2)cc1	/	-1	1	4	1
C=C(C)CC(NCc1ccco1)c1ccc(OC)cc1 (configuration not stated)	28	-15	4	5	-36*
Cc1c(Cl)cccc1NC(=O)c1cc2sccc2n1Cc1ccc(F)cc1	/	11	-5	4	0
CC(C)CCN(Cc1ccco1)S(=O)(=O)c1csc(C(N)=O)c1	-8	-5	-3	3	2
N#Cc1ccc(NC(=O)COC(=O)CSc2nnc(-c3ccc(Cl)cc3)o2)cc1	18	-4	-7	10	-37*
CCOc1ccc(C(=O)Nc2c(C(=O)Nc3ccccc3OC)oc3ccccc23)cc1OCC	/	-11	-1	0	8
CCOC(=O)c1ccc(CN(Cc2ccc(F)cc2)S(=O)(=O)c2ccc(F)c(C(=O)Nc3ccccc3C(F)(F)F)c2)cc1	/	-1	0	11	-5
N=C1/C(=C\c2coc3ccc(O)cc3c2=O)C(=O)N=C2SC=CN12	4	12	-2	132*	-13
CC1=C(c2ccc(C)cc2)S(=O)(=O)N(CC(=O)O)C1=O	6	9	4	6	-1
O=C1c2cccc3c(O)ccc(c23)C(=O)N1Cc1ccco1	-14	4	0	272*	6
CC1(C)Cc2cccc(OCC(=O)OCC(=O)Nc3ccc(C(N)=O)cc3)c2O1	5	0	-7	-2	-39*
CSC1=NC(C(Cl)(Cl)Cl)N=C(c2ccc(C)cc2)N1 (configuration not stated)	-13	-3	-5	0	-85*
CCc1nn2c(-c3ccccc3OC)ccnc2c1-c1ccccc1	/	3	-5	4	-6
COc1cc(N=Nc2ccc(Br)cc2)cc(C=O)c1O	-75*	-3	/	/	/
Cc1ccccc1NC(=O)Nc1nc(C(N)Cc2ccccc2)cs1 (configuration not stated)	-1	-12	/	/	/
Cc1occc1C(=O)N(C)CC1CCCN(CCc2ccccc2F)C1 (configuration not stated)	-28	-13	-5	3	-32*
CSCCC(NS(=O)(=O)c1ccccc1F)C(=O)NCCCn1nc(C)cc1C (configuration not stated)	-2	15	1	2	-3
Cc1cccc(Oc2ccc(NC(=O)C3=CC=CN4CCS(=O)(=O)N=C34)cc2)c1	-8	0	-9	13	-36*
CC(C)n1nc(C(=O)OCC(=O)c2c[nH]c3ccccc23)c2ccccc2c1=O	46	59*	5	1	-2
Cc1cc(C)n(-c2nc3nonc3nc2Nc2cccc(C)c2C)n1	31	0	-1	2	-32*
Nc1c(C(=O)CSc2nccn2-c2cccc(F)c2)c(=O)[nH]c(=O)n1C1CC1	-21	2	-3	3	-31*
COc1ccc(Nc2nc(N)c3cc(OC)c(OC)cc3n2)cc1	/	-10	0	0	3
CC1=C(C#N)C(NC(=O)c2ccccc2)(C(F)(F)F)C(=O)N1 (configuration not stated)	/	-5	-1	0	0
C=CCNC(=O)c1onc(CSc2cccc(OC)c2)c1C(=O)NCC=C	-4	0	0	0	-49*
Cc1cc(Cl)c2oc(C(=O)N(C)Cc3nccn3C)c(C)c2c1	-67*	-24	-1	2	-30
